Screening data as filed in PubChem BioAssay.
PGC1a acetyl inh = lowers PGC1a acetylation signal in U2OS cells. AlphaScreen anti-acetyl-lysine; with virally co-expressed GCN5 acetyltransferase. inhibition, % at 15.6 µM. 350,000 tested, 0.17% active. AID 651687;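 active means every replicate shows inhibition of at least 40%; inconclusive means mean inhibition at least 40% but some replicate below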;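 further: 0% = neutral control wells and 100% = positive control wells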
PvdQ inh = P. aeruginosa PvdQ acylase inhibition. purified PvdQ acylase, fluorescence plate reader. inhibition, % at 10 µM. 340,000 tested, 0.063% active. AID 488965; in the data active means inhibition above about 30%, passing the limit was not always enough; inconclusive means no clear call, values can overlap the other calls;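 further: 0% = vehicle neutral wells and 100% = reference inhibitor wells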
DENV2 CPE rescue = protects cells from dengue virus 2 cytopathic effect; DENV2-infected cells, cytopathic effect rescue, plate reader; CPE inhibition, % at 9.99 µM; 350,000 tested, 1.7% active; in the data active means CPE inhibition above about 20%, passing the limit was not always enough; inconclusive means no clear call, values can overlap the other calls; tested in BHK-21 cells;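 further: 0% = median of neutral control wells and 100% = median of positive control wells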
C2C12 statin = protects C2C12 myotubes from simvastatin toxicity. 330,000 tested, 0.78% active. rescue of ATP level, % at 7.49 µM. ATP luminescence, 48 h; scaled: DMSO 0, geranylgeraniol control 100. AID 602340;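 active means mean ATP rescue above about 67%, or every replicate alone reaching that limit, limit read from the data, passing the limit was not always enough; inconclusive means no clear call, values can overlap the other calls; inactive means mean under the limit and some replicate under it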;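 further: myotubes were challenged with 10 µM simvastatin during compound exposure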
miR-122 sensor = inhibitors of miR-122 in Huh7 cells | Huh7 miR-122 Renilla luciferase sensor, 48 h; neutral wells = 0, positive control = 100 | activation (reporter increase), % at 12.5 µM | 340,000 tested, 0.3% active | AID 602342;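 active means mean replicate activation score at least 90 and every replicate individually at or above 90; inconclusive means only one of the two criteria met; inactive means neither criterion met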;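 further: higher luciferase means less miR-122 activity so hits act as miR-122 inhibitors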
Active calls of the source: *; ? = inconclusive; . = no result given; ! = not active in a repeat; [ ] = another dose, or the depositor's remark. In the library only some 2.2% were active in any assay of this set; here they are far more common.

SMILES	PGC1a acetyl inh	PvdQ inh	DENV2 CPE rescue	C2C12 statin	miR-122 sensor
COc1ccc2c3c(n(C)c2c1)[C@@H](CO)N(CC1CCOCC1)CC31CN(Cc2nccs2)C1	0	.	?	.	.
Cc1cc(NC(=O)c2ccc(Br)c([N+](=O)[O-])c2)no1	10	64*	-1	-5	-3
C[C@@H]1CN([C@H](C)CO)C(=O)c2cccc(NC(=O)Nc3ccccc3)c2O[C@H]1CN(C)Cc1ccc(C(=O)Nc2ccccc2N)cc1	-5	.	2	113*	18[16.7 µM]
COc1ccc(S(=O)(=O)N(C)C[C@H]2Oc3ccc(NS(=O)(=O)c4cccs4)cc3CC(=O)N([C@@H](C)CO)C[C@@H]2C)cc1	1	.	26*	-13	3[16.7 µM]
O=[N+]([O-])c1cccc(-c2c(-c3ccccc3)ncc3ccc(F)cc23)c1	-18	4	19	121*	-1
COc1ccc(NC(=O)Nc2ccc3c(c2)C(=O)N([C@H](C)CO)C[C@H](C)[C@@H](CN(C)C(=O)Cc2ccccc2)OCCCC[C@@H](C)O3)cc1	5	.	68*	.	0[16.7 µM]
C[C@@H]1CN([C@H](C)CO)C(=O)c2cccc(NC(=O)C3CC3)c2O[C@@H]1CN(C)C(=O)Nc1ccc(F)cc1	7	.	12	-19	-8[16.7 µM]
CNC(=O)C[C@@H]1CC[C@@H]2[C@H](COC[C@H](O)CN2Cc2ccncc2)O1	0	.	-2	-11	-3[16.7 µM]
CC1CCCCN1CCCNC(=O)c1ccc2nc(N3CCCCC3)sc2c1 (centres undefined)	-8	-5	25*	0	-5
COCc1cn([C@@H]2C[C@@H]3O[C@H](CO)CC[C@@H]3O[C@@H]2CCc2ccc(-c3ccc(OC)cc3)cc2)nn1	.	.	-8	.	.
COc1ccc(CCN2C(=O)C3C(C2=O)C2C=CC3C23CC3)cc1OC (centres undefined)	-2	-4	1	118*	2
CN1c2ccc(C3=CCCCC3)cc2[C@H]2[C@H](CCN2C(=O)C2CC2)[C@@H]1CO	38	.	46*	.	.
C[C@H](CO)N1C[C@H](C)[C@@H](CN(C)Cc2ccc(C(=O)O)cc2)Oc2ccc(NC(=O)Nc3cccc4ccccc34)cc2CC1=O	6	.	77*	14	3[16.7 µM]
Cn1cnc(S(=O)(=O)N[C@H]2C=C[C@H](CC(=O)N3CCN(c4ccccc4)CC3)O[C@H]2CO)c1	7	.	8	-2	.
C[C@H]1CN([C@@H](C)CO)C(=O)c2cc(C#CC3CC3)cnc2O[C@H]1CN(C)C(=O)Nc1ccc(F)cc1	-5	.	-8	15	1[16.7 µM]
CNC[C@@H]1OCCCC[C@@H](C)Oc2ccc(NC(=O)NC3CCCCC3)cc2C(=O)N([C@@H](C)CO)C[C@H]1C	2	.	-2	45	2[16.7 µM]
CC(C)CN(C(=O)c1cc(Cl)nc2ccccc12)c1c(N)n(Cc2ccccc2)c(=O)[nH]c1=O	.	-7	56*	2	-2
C[C@H]1CN([C@@H](C)CO)C(=O)c2cccc(NC(=O)c3cnccn3)c2O[C@@H]1CN(C)Cc1ccc2c(c1)OCO2	21	.	24*	7	18[16.7 µM]
OCC[C@H]1C[C@@H](O)[C@H](O)[C@@]2(Cc3ccccc3O2)O1	0	-7	2	118*	-8
C[C@@H]1CN([C@H](C)CO)C(=O)c2cc(-c3ccccc3)cnc2O[C@@H]1CN(C)C(=O)Nc1ccccc1F	10	.	5	33	-6[16.7 µM]
N#C[C@H]1N[C@H](CO)[C@@H]1c1ccc(C#CC2CCCC2)cc1	-18	.	9	3	.
C/C(=N\Nc1cc(C)nc(-c2ccccc2O)n1)c1ccccc1	32	-15	0	-49	5
CCOc1ccc(OCC)c(S(=O)(=O)N2CCCCC2)c1	.	6	.	-2	18
Cc1ccc(S(=O)(=O)N(C)C[C@@H]2Oc3ccc(NS(=O)(=O)c4ccc(Cl)cc4)cc3CC(=O)N([C@@H](C)CO)C[C@H]2C)cc1	-20	.	-4	45	-4[16.7 µM]
CC1CCCN(C(=O)c2nn(C)c3c2CS(=O)(=O)c2ccccc2-3)C1 (centres undefined)	-11	-25	-2	10	0
SMILES	PGC1a acetyl inh	PvdQ inh	DENV2 CPE rescue	C2C12 statin	miR-122 sensor
CC(=O)N1CCN(C(=O)COC(=O)COc2c(C)cc(C)cc2C)CC1	3	-18	84*	11	0
Cc1ccc(S(=O)(=O)NCc2ccc3c(c2)OCO3)cc1C	7	36*	-1	4	22
C=CCc1cccc(OC)c1OCCOCCNCCO	0	-12	.	83*	1
O=C(Nc1ccccc1)N1C[C@@H]2[C@H](c3ccccc31)[C@H](CO)N2C(=O)c1ccccc1F	-1	.	.	7	0[16.7 µM]
CCn1nc(C)c(/C=C/C(=O)Nc2ccc(C)cc2C)c1C	.	9	89*	.	.
CCC(=O)N1CCc2cc(S(=O)(=O)CCC(=O)NCCc3ccc(OC)c(OC)c3)ccc21	-8	-8	.	107*	-4
C[C@@H]1CN([C@@H](C)CO)C(=O)Cc2cc(NC(=O)Nc3ccc(F)cc3)ccc2O[C@H]1CN(C)S(=O)(=O)c1cn(C)cn1	2	.	.	0	2[16.7 µM]
COc1ccc([N+](=O)[O-])c(S(=O)(=O)c2ccccc2)n1	16	.	7	.	-25
COc1ccc(S(=O)(=O)Nc2ccc3c(c2)C(=O)N([C@H](C)CO)C[C@@H](C)[C@@H](CN(C)S(=O)(=O)c2cn(C)cn2)OCCCC[C@H](C)O3)cc1	16	.	53*	.	-5[16.7 µM]
O=C(c1ccc2c(c1)OCO2)N1CC[C@@H]2[C@H]1c1cc(-c3ccccc3)ccc1N[C@@H]2CO	11	.	?	3	-4[16.7 µM]
CC(=O)Nc1ccc(NS(=O)(=O)c2cc(-c3cnc(C4CC4)o3)ccc2C)cc1	3	-8	3	-22	10
COc1cccc(NC(=O)N[C@H]2C=C[C@H](CC(=O)Nc3ccccc3)O[C@H]2CO)c1	10	.	5	.	.
Nc1[nH]c(C(=O)c2ccc(Br)cc2)c(-c2ccncc2)c1C(=O)NCCc1c[nH]c2ccccc12	.	.	20*	.	.
C[C@@H]1CN([C@H](C)CO)C(=O)c2cc(NS(=O)(=O)c3cn(C)cn3)ccc2O[C@@H]1CN(C)Cc1ccc(Cl)c(Cl)c1	1	.	9	47	-4[16.7 µM]
CC(C)(C)[S@@](=O)N1Cc2cc(C(=O)N3CCCCC3)nc(-c3cccc(-c4ccc(F)cc4)c3)c2[C@H]1CCO	15	.	0	-16	.
O=C(C[C@H]1C[C@@H]2c3cc(NC(=O)C4CCOCC4)ccc3O[C@@H]2[C@@H](CO)O1)NCc1ccncc1	1	.	-2	-1	0[16.7 µM]
C[C@H](CO)N1C[C@H](C)[C@@H](CN(C)C)Oc2ccc(NS(C)(=O)=O)cc2CC1=O	3	.	-7	-8	0[16.7 µM]
CN(C)C(=O)C[C@@H]1CC[C@H]2[C@@H](COc3ccc(NC(=O)C4CCC4)cc3C(=O)N2C)O1	6	.	17	.	.
CNC[C@@H]1OCc2ccccc2-c2ccccc2C(=O)N([C@@H](C)CO)C[C@@H]1C	1	.	33*!	-5	-5
CN(c1ccc(C(=O)NCc2ccco2)cc1)S(C)(=O)=O	-12	-7	.	107*	1
O=C(/C=C/c1ccc(F)cc1)NNC(=O)CCN1CCN(Cc2ccccc2)CC1	52*	-18	6	.	-5
